Tau FP inhib = blocks human tau fibril formation measured by polarization | P10636 | K18 P301L tau heparin fibrillization, Alexa594 FP, 6 h | Potency, µM (highest dose often 57.7 µM), without a hit: top-dose activity, negative = inhibition, hits mostly inhibitors | actives 0.39% (n = 280,000) | AID 1468; note: potency is the fitted concentration of half-maximal effect; nearly all actives have a fitted effect of over 55% in size
Target sequence (P10636 561-689 P618L limits assumed): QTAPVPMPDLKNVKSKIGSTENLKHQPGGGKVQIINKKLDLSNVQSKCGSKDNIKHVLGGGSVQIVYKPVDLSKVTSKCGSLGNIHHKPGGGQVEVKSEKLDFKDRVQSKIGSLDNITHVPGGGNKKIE
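K18 P301L tau (15 uM unlabeled/0.24 uM Alexa 594-labeled, final) + compound + heparin 20 uM final; 100 mM NaOAc pH 7; 6 hr 37 C; ThT 30 uM final added, 1 hr RT; FP ex 555/em 632 nm.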
TRb-SRC2 inh = disrupts binding of human TR beta to SRC2; P10828; TRbeta-SRC2 peptide binding, fluorescence polarization; receptor liganded with 1 µM T3; Potency, µM (highest dose often 106 µM), without a hit: at the top dose activity change, negative = inhibition, usual class: inhibitors; actives 0.065% (n = 280,000); AID 1469;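 note: potency is the fitted concentration of half-maximal effect; plate controls were bound peptide for no effect and peptide without receptor for full effect; nearly all actives have a fitted effect of over 50% in size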
Target sequence (P10828 whole entry, looked up): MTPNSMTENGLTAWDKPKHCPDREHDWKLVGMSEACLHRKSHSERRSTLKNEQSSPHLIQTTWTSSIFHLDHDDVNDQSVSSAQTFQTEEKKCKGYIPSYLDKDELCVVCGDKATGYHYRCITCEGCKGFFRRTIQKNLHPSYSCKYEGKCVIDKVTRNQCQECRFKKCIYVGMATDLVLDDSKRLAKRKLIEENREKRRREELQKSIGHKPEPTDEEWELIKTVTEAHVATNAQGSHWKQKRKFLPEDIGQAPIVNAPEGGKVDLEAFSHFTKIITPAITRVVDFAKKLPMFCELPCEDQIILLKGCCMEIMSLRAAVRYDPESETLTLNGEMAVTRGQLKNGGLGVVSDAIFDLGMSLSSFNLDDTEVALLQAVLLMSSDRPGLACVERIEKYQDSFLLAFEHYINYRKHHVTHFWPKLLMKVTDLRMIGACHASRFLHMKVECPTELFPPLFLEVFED
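Fluorescence polarization of 20 nM Texas Red SRC2 peptide with 0.6 uM human TRb ligand-binding domain, in Tris buffer with 1uM T3 and 5% DMSO. Incubated 5 hr ambient; normalized to unbound and bound controls.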
TR SRC2 fluor cs = counter-screen for TRb-SRC2 inhibitors: fluorescence interference. actives 0.29% (n = 280,000). TRb/SRC2 Texas Red total fluorescence interference. Potency, µM (titrated, usually from 106 µM), for inactives: at the highest dose fluorescence change, negative = quenching; active = well fitted curve in either direction with a large enough effect; inconclusive = small, poorly fitted or top-dose-only effect; note: potency is the fitted concentration of half-maximal effect
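Human TRb ligand-binding domain at 0.6 uM with 20 nM Texas Red SRC2 peptide in Tris buffer containing 1 uM T3 and 5% DMSO, incubated with compound 5 h at ambient temperature. Total fluorescence (555/632 nm) calculated as parallel + 2 × perpendicular.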
Tau fluor counter = counter-screen for tau fibril formation inhibitors; Potency, µM (top dose mostly 57.7 µM), inactives show at the top dose activity change, negative = decrease; actives 0.93% (n = 280,000); AID 1463; tau K18 P301L Alexa594 fluorescence, heparin fibrillization; note: potency is the fitted concentration of half-maximal effect; nearly all actives have a fitted effect of over 55% in size
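Human tau K18 P301L (15 uM unlabeled, 0.24 uM Alexa 594-labeled) in 100 mM sodium acetate pH 7 with 20 uM heparin, 6 hr at 37 C. ThT 30 uM added, 1 hr ambient; Alexa 594 FP and total fluorescence read at 555/632 nm.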
Tau ThT inhib = tau fibrillization inhibition (ThT binding) | actives 2.1% (n = 270,000) | recombinant tau K18 P301L, heparin-induced fibrillization, ThT fluorescence | Potency, µM (highest dose often 57.4 µM), inactives show at the top dose activity, negative = inhibition, usual class: inhibitors | AID 1460 | P10636; note: potency is the fitted concentration of half-maximal effect; nearly all actives have a fitted effect of over 55% in size
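ThT emission at 510 nm, taken 1 hr after adding 30 uM dye, quantifies aggregates formed when 20 uM heparin acts on human tau K18 P301L for 6 hr at 37 C.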
PNC assembly inh = inhibitors of perinucleolar compartment assembly; PC3M PTB-GFP, PNC prevalence imaging, 16 h; stronger effect = lower value; activity change (PNC), negative = inhibition, % at 10 µM; actives 3.1% (n = 140,000); AID 2417;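 active = readout at or below -70, meaning at least 70% loss of cells showing the perinucleolar compartment, a nuclear body marking cancer cells; inconclusive = readout between -30 and a set limit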;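 note: plate controls were DMSO wells for no effect and camptothecin positive control wells for full effect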
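PC3M cells stably expressing PTB-GFP, 750–1000 cells/well, treated 16 h at 37 °C with compound (23 nl of library stock), in duplicate. After paraformaldehyde fixation and Hoechst stain, imaged at 20x; PNC prevalence scored by image analysis.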
The depositor's hits bear a star; ? = inconclusive; . = no result given; [ ] = another dose, or the depositor's remark. The list is not random: actives were taken first. Their share in the collection is about 4.6%. Unless noted, calls come from the whole dose curve; as a rule, active = well fitted curve in the direction sought with a large enough effect; inconclusive = small, poorly fitted or top-dose-only effect, or another doubt; inactive = no such curve, though single readings can be large; an effect the other way counts as inactive or inconclusive. Unless noted, % is set by controls: 0 for no effect and ±100 for the full control effect.

SMILES	Tau FP inhib	TRb-SRC2 inh	TR SRC2 fluor cs	Tau fluor counter	Tau ThT inhib	PNC assembly inh
O=C(COC(=O)Cc1ccsc1)Nc1ccc(Cl)c(S(=O)(=O)N2CCOCC2)c1	13%	-4%	-1%	-6%	-3%	-87*
COc1ccc(-c2cc3nc4ccccc4n3c(N)c2C#N)cc1	10%	-6%	1%	-29%	?	.
CC(=O)Nc1sc(N/N=C\c2cccc(Cl)c2)nc1-c1cccs1	-6%	-2%	-3%	?	10µM*	-14
Cc1ccccc1NC(=O)Cn1c(=O)n(CCCCCC(=O)NCc2ccccc2Cl)c(=O)c2sccc21	4%	-7%	-71%	-3%	16%	.
CCCN(CCC)CCCNC(=O)c1cn(C)c2ccc(S(=O)(=O)N3CCOCC3)cc2c1=O	-9%	-4%	0%	-2%	5%	.
O=C(CSc1nc(=O)[nH]c2c1CCCC2)NCc1ccc(F)cc1	-8%	-4%	0%	-10%	-9%	.
COc1ccc(S(=O)(=O)Cc2ccc(C(=O)NC3CC3)o2)cc1	-1%	2%	3%	0%	-4%	?
CCc1ccc(NS(=O)(=O)c2ccc3[nH]cc(C(=O)NC4CCCC4)c(=O)c3c2)cc1	11µM*	0%	-2%	?	7%	.
O=C(O)CC/C(=N\Nc1ccc(S(=O)(=O)N2CCCC2)cc1[N+](=O)[O-])c1cccs1	8%	-7%	-8%	-17%	32µM*	?
COc1ccc(NC2CS(=O)(=O)CC2NCc2ccccc2)cc1 (stereo not drawn)	12%	-3%	-3%	0%	-3%	-116*
CCOC(=O)C(C)CC(C)C(=O)N1CCOCCOCCN(C(=O)C(C)CC(C)C(=O)OCC)CCOCC1 (stereo not drawn)	8%	-5%	-5%	0%	-3%	-9
CC(=O)Oc1cc2c3c(c1)/C(=C1/SC(=S)NC1=O)C(=O)N3C(C)(C)C=C2C	?	3%	-6%	7.1µM*[quencher]	7.1µM*	.
Fc1ccc(COc2ccccc2CNCc2ccncc2)cc1	6%	-1%	-7%	5%	-3%	?
NCCCS(=O)(=O)O	5%	-3%	-2%	-1%	-7%	8
CN(c1ccc(C(=O)NC2CC3CCC2C3)cc1)S(C)(=O)=O (stereo not drawn)	7%	-3%	-2%	3%	-3%	-1
Cn1ncc(Cl)c1C(=O)Nc1ccncc1	0%	10%	-2%	2%	3%	?
CCOC(=O)c1cc([N+](=O)[O-])sc1NC(=O)c1ccc(S(=O)(=O)N2CC3(C)CC2CC(C)(C)C3)cc1 (stereo not drawn)	-5%	9%	13%	-9%	-3%	?
Cc1ccc(SCCNS(=O)(=O)c2ccc(F)cc2)cc1	3%	-7%	-1%	-25%	-4%	4
Cn1c(=O)c2ncn(CC(=O)NCCC3=CCCCC3)c2n(C)c1=O	6%	-8%	-7%	5%	3%	-100*
COc1ccc(-c2ccc(C(c3c(C)[nH][nH]c3=O)c3c(C)[nH][nH]c3=O)o2)c([N+](=O)[O-])c1	?	?	-4%	-19%	7.9µM*	.
Cc1ccc(NC(=O)Cn2cc(S(=O)(=O)N3CCN(c4ccccc4F)CC3)c3ccccc3c2=O)cc1F	14µM*	2%	0%	-29%	-4%	.
COc1ccccc1[C@H]1C(c2cccc(Cl)c2)=NN(c2ccccc2)[C@@H]1CO	?	5%	-1%	20µM*[quencher]	-17%[81.4 µM]	.
CCOC(=O)c1c(C)[nH]c(C)c1S(=O)(=O)N1CCC(C(=O)NCc2cccc(C)c2)CC1	-7%	6%	-1%	-25%	-15%	.
COC(=O)c1c(-c2cccs2)csc1NC(=O)c1ccc(C(C)(C)C)cc1	22µM*	-3%	-3%	-11%	25µM*	.
COc1ccc(N2C(=O)S[C@@H]3CS(=O)(=O)C[C@@H]32)cc1	-6%	-4%	1%	-6%	-5%	-113*
SMILES	Tau FP inhib	TRb-SRC2 inh	TR SRC2 fluor cs	Tau fluor counter	Tau ThT inhib	PNC assembly inh
Cn1c(=O)c2sccc2n2c(CCCC(=O)NCc3ccc4c(c3)OCO4)nnc12	2%	-22%[53 µM]	-3%[53 µM]	-9%	-3%	-100*
Cc1ccc(NCN2C(=O)C3C4C=CC(C4)C3C2=O)cc1 (stereo not drawn)	-2%	-7%	-1%	-2%	-3%	19
Cc1ccc(S(=O)(=O)N2CCCC2C(=O)Nc2cc(C)on2)cc1 (stereo not drawn)	3%	-1%	-2%	-1%	2%	?
COc1cc(/C=C/C(=O)N2C(=O)c3cccc(N)c3C2=O)cc(OC)c1OC	?	-6%	1%	-15%	?	?
O=S(=O)(c1cccc2c(S(=O)(=O)N3CCCC3)cccc12)N1CCCC1	2%	6%	1%	-16%	-11%	-129*
Cc1nc(NC(=O)/C=C/c2ccccc2)n[nH]1	?	0%	1%	-3%	16µM*	-13
Cc1sc(NC(=O)CSc2nnc(C(C)C)n2C)c(C#N)c1C	-6%	-8%	-3%	-5%	4%	-86*
Cc1ccc(-n2c(=O)cc(N3CC(C)OC(C)C3)[nH]c2=O)cc1 (stereo not drawn)	0%	8%	-1%	0%	-11%	.
CCN(CC)c1ccc(NC(=O)Nc2ccc(C(C)=O)cc2)cc1	8%	-7%	0%	14µM*[quencher]	?	42
CC(=O)Oc1ccc(C(=O)Nc2ccccc2C(=O)NCC(C)C)cc1	0%	8%	-2%	-2%	-7%	-4
CC1=CC(=C(C#N)c2nc3ccccc3s2)C=C(C)N1CC1CCCO1 (stereo not drawn)	?	4%	-7%	7.9µM*[quencher]	?	.
COC(=O)c1cn(CCOc2ccc(C)cc2)c2ccccc12	-11%	-5%	-1%	-29%	-16%	-82*
Brc1ccc(OCc2ccccc2)c(CNCc2ccncc2)c1	8%	-22%	1%	0%	-5%	-109*
CSc1nncc(/C(C)=N\Nc2cccc(C)c2)n1	-8%	-23%	0%	-11%	?	30
CCOc1cc(S(=O)(=O)N2CCN(c3ccc(F)cc3)CC2)c(OCC)cc1-n1cnnn1	-6%	-3%	1%	-9%	-10%	27
